Rows were chosen to be rich in hits. Some 11% of all compounds tested hit in one or more screens of this group.
ALDH1A1 block: qHTS Assay for Inhibitors of Aldehyde Dehydrogenase 1 (ALDH1A1). Purified ALDH1A1, NADH fluorescence, propionaldehyde substrate. Aldehyde dehydrogenase 1A1 (Homo sapiens), P00352. 220,000 tested, 7.3% active. Potency, µM (series often up to 75.3 µM), for inactives: top-dose activity, negative = inhibition, hits mostly inhibitors;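 also: potency is read from the fitted curve at half-maximal effect; plate controls were no enzyme wells and a reference inhibitor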
PNC assembly inh: High Content Assay for Compounds that inhibit the Assembly of the Perinucleolar Compartment | PC3M PTB-GFP, PNC prevalence imaging, 16 h; hits give low values | AID 2417, 2010 | 140,000 tested, 3.1% active | activity change (PNC), negative = inhibition, % at 10 µM;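 active = readout at or below -70, meaning at least 70% loss of cells showing the perinucleolar compartment, a nuclear body marking cancer cells; inconclusive = readout between -30 and a set limit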;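 also: plate controls were DMSO wells for no effect and camptothecin positive control wells for full effect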
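Read-out is percentage of cells bearing a perinucleolar compartment, from automated 20x imaging of fixed, Hoechst-stained PC3M PTB-GFP cells. Cells were seeded 4 h, then exposed 16 h to compound (23 nl of library stock) in duplicate plates.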
HPGD block: qHTS Assay for Inhibitors of HPGD (15-Hydroxyprostaglandin Dehydrogenase). 15-hydroxyprostaglandin dehydrogenase [NAD(+)] (Homo sapiens), P15428. purified HPGD, NADH fluorescence kinetic, PGE2 substrate. Potency, µM, for inactives: at the top dose activity change, negative = inhibition, hits mostly inhibitors. 150,000 tested, 4.3% active; also: potency is read from the fitted curve at half-maximal effect
Target sequence (P15428 whole entry, looked up): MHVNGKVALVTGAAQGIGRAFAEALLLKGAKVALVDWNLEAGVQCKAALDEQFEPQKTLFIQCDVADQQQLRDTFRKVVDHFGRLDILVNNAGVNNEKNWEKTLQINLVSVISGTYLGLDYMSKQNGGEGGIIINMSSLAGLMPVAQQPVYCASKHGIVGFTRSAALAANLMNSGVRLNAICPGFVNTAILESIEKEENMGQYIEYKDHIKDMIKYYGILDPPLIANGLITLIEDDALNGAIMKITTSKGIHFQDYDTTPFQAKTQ
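NADH formation kinetics: reaction with 30 uM PGE2 and 1 mM NAD+ (final), 20 nM enzyme, Tris-HCl pH 8 with Tween 20, after 15 min compound preincubation at room temperature. Fluorescence change, last versus first of five reads.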
The depositor's hits bear a star; [ ] = another dose, or the depositor's remark. Unless noted, calls follow the shape of the dose curve; as a rule, active = well fitted inhibition curve with a large enough effect (not every such curve was filed as active); inconclusive = small, poorly fitted or top-dose-only effect, or another doubt; inactive = no such curve, though single readings can be large or run the other way. Unless noted, % is scaled to controls: 0 for no effect and ±100 for the full control effect.

Screening CN(C)CCNC(=O)c1ccccc1 returned ALDH1A1 block 9%, PNC assembly inh 20 and HPGD block -10%.
For CCn1c(SCC(=O)N/N=C/C(C)=C/c2ccco2)nnc1-c1ccccc1 the results were ALDH1A1 block 20µM*, PNC assembly inh -13 and HPGD block -13%.
Screening Cn1cc(SCC(=O)N2CCN(c3ccccc3)CC2)c2ccccc21 returned ALDH1A1 block -1%, PNC assembly inh -27 and HPGD block -5%.
`CCc1cc(=O)oc2cc(C)cc(OC(=O)c3ccco3)c12` gave ALDH1A1 block 10µM*, PNC assembly inh -8 and HPGD block 0%.
Screening CC(C)(C)OC(=O)N1CCOCCOCCN(C(=O)OC(C)(C)C)CCOCC1 returned ALDH1A1 block 9%, PNC assembly inh 32 and HPGD block -11%.
Cc1onc(-c2c(Cl)cccc2Cl)c1/C(N)=N/OC(=O)C(C)(C)C was read as ALDH1A1 block 8%.
COc1ccc(NC(=O)N2CCC(O)(c3cccnc3)CC2)c(OC)c1 was read as ALDH1A1 block 12%, PNC assembly inh -82* and HPGD block -12%.
For Cc1noc(C)c1COc1ccc(C(=O)OCC(=O)NCc2ccccc2Cl)cc1 the results were ALDH1A1 block -6%, PNC assembly inh 33 and HPGD block -13%.
For CC(C)(C)c1ccc(S(=O)(=O)N(CCCN2CCOCC2)Cc2cccs2)cc1 the results were ALDH1A1 block 19%, PNC assembly inh inconclusive and HPGD block 25µM*.
Cc1ccc(NC(=S)N2CCC(N(C)CC3CCCO3)CC2)c(C)c1 (stereo not drawn) was read as ALDH1A1 block -6%, PNC assembly inh 62 and HPGD block -5%.
O=C(/C=C/c1cccc(Cl)c1)NCCc1ccccc1 was read as ALDH1A1 block inconclusive, PNC assembly inh -18 and HPGD block 8.9µM*.
CCOc1ccc(NC(=O)CN2CCN(CC(=O)Nc3ccc4c(c3)OCO4)CC2)cc1 was read as ALDH1A1 block inconclusive, PNC assembly inh inconclusive and HPGD block -7%.
CNNC(=S)Nc1cccc(C(F)(F)F)c1 was read as ALDH1A1 block -1%.
Screening CC(C)NC(=O)CSc1nnc(-c2ccc(S(=O)(=O)N3CCCC3)cc2)n1CC1CCCO1 (stereo not drawn) returned ALDH1A1 block inconclusive, PNC assembly inh -10 and HPGD block -7%.
For COCCNC(=O)C(=O)NNC(=O)c1ccccc1OC the results were ALDH1A1 block 9%.
`CCOc1ccccc1N/C=C/C(=O)C(C)(C)C` gave ALDH1A1 block -5%, PNC assembly inh 40 and HPGD block -19%.
Screening O=C(O)C1C2C=CC(C3CC23)C1C(=O)O (stereo not drawn) returned ALDH1A1 block -5%, PNC assembly inh -26 and HPGD block -7%.
For C=CCN1C(=O)C(CC(C)C)NC1=S (stereo not drawn) the results were ALDH1A1 block 7% and HPGD block -4%.
COc1cccc(-c2nc(NCc3cccnc3)c3ccccc3n2)c1 was read as ALDH1A1 block 0%.
O=C(On1c(-c2ccccc2)nc2ccccc2c1=O)c1ccco1 was read as ALDH1A1 block 8.9µM*, PNC assembly inh 10 and HPGD block inconclusive.
CCNC(=O)Nc1ccc(OC)cc1OC was read as ALDH1A1 block 8%.
Screening CCCn1c(NCc2ccc3c(c2)OCO3)nc2ccccc21 returned ALDH1A1 block 11%, PNC assembly inh 9 and HPGD block -4%.
For CNC(=S)Nc1cccc(S(=O)(=O)NC2=NCCC2)c1 the results were ALDH1A1 block -9%.
CC(C(=O)N1CCCc2ccccc21)N1CCN(S(=O)(=O)c2ccccc2F)CC1 (stereo not drawn) was read as ALDH1A1 block 8%, PNC assembly inh -11 and HPGD block 6%.
For Cn1cc(/C=C/C(=O)N2CCCC(C(=O)c3ccc(C(C)(C)C)cc3)C2)cn1 (stereo not drawn) the results were ALDH1A1 block -5%.
For Cc1ccc(NC(=S)N(Cc2cccs2)Cc2cc3cccc(C)c3[nH]c2=O)cc1 the results were ALDH1A1 block -4%, PNC assembly inh -22 and HPGD block -13%.
For Cc1cc2oc3c(c(=O)c2cc1C)C(c1ccc(F)cc1)N(CCCN1CCOCC1)C3=O (stereo not drawn) the results were ALDH1A1 block 7.1µM*, PNC assembly inh 24 and HPGD block -18%.
Screening COC(=O)c1ccc(N=NNc2ccccc2)cc1 returned ALDH1A1 block inconclusive, PNC assembly inh -21 and HPGD block 25µM*.
Screening CCc1nnc(N/N=C/c2c(C)[nH]c3ccccc23)n1N returned ALDH1A1 block -1%.
`CCOC(=O)N1CCN(C(=S)Nc2cc(S(=O)(=O)N3CCOCC3)ccc2Cl)CC1` gave ALDH1A1 block -7%.
Screening COc1ccc(NC(=O)CSc2c(C)n[nH]c2C)cc1 returned ALDH1A1 block 16µM*, PNC assembly inh -14 and HPGD block -14%.
For COC(=O)c1sccc1NC(=O)CSc1ccccc1NC(=O)CNC(C)C the results were ALDH1A1 block 3.5µM*.
O=C(c1ccc(Cl)cc1)N1CCCOC1 was read as ALDH1A1 block 18%, PNC assembly inh 33 and HPGD block 8.9µM*.
Screening CN1C(=S)SC(C)(NO)C1(C)C (stereo not drawn) returned ALDH1A1 block 0.79µM*, PNC assembly inh inconclusive and HPGD block -27%.
Screening Cc1cc(NC(=O)CCCC(=O)Nc2ccc(F)cc2)no1 returned ALDH1A1 block 14%, PNC assembly inh 66 and HPGD block -9%.
COc1ccc(OCC(O)CNC(=O)Nc2ccc(F)cc2)cc1 (stereo not drawn) was read as ALDH1A1 block 2%.
Screening Cc1ccc(NC(=O)CN(C)S(=O)(=O)c2ccc(Br)s2)cc1F returned ALDH1A1 block inconclusive, PNC assembly inh 27 and HPGD block -7%.
`CC(=O)Nc1ccc(NC(=O)Cn2cnc3c(cnn3C(C)(C)C)c2=O)cc1` gave ALDH1A1 block 16µM*, PNC assembly inh inconclusive and HPGD block 1%.
`CSc1nnc(-c2ccc(Cl)cc2Cl)o1` gave ALDH1A1 block 8%, PNC assembly inh -2 and HPGD block -20%.
Screening O=C(NC1CC1)C1=COCCO1 returned ALDH1A1 block 5%, PNC assembly inh -14 and HPGD block -15%.
O=C(O)c1cc(-c2cccc(Cl)c2)nc2nc(N3CCCCC3)sc12 was read as ALDH1A1 block inconclusive, PNC assembly inh -86* and HPGD block inconclusive.
COCCN(C(=S)Nc1ccc(OC)cc1)C1CCN(C(C)=O)CC1 was read as ALDH1A1 block 10%, PNC assembly inh 50 and HPGD block -8%.
For Cc1ccc(Nc2nc(N)nc(CSc3ncccn3)n2)cc1 the results were ALDH1A1 block 1%, PNC assembly inh 4 and HPGD block -5%.

Compound activity (PubChem)
